About 2,100 (0.66%) of roughly 320,000 compounds were called active. Inconclusive results (about 53%) are left out. The call rests on the fitted dose curve; in most records, active means well fitted inhibition curve with a large enough effect in the signal ratio, with a control signal flat (not every such curve was filed as active); inconclusive means small, poorly fitted or top-dose-only effect, or effect the other way, or a change in a side signal; inactive means flat fitted curve, though single readings scatter; the % refers to the signal ratio. For the sample, actives were picked, then their nearest neighbours and some compounds at random.
Potency means the concentration at half of the fitted maximal effect.

The nature of this assay: qHTS Assay for Lipid Storage Modulators in Drosophila S3 Cells.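 On cell number change: cells counted by Cell Tracker Red CMTPX staining in the red channel.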 On lipid storage change, negative = inhibition: on the % scale 0 is the no-effect control and ±100 the full control effect. The note with it: BODIPY lipid droplet fluorescence, 18-24 h, cells fed with added oleic acid; cell number change: measured here: cell count max response; series mostly up to 46.1 µM; lipid storage change, negative = inhibition: at the top concentration. In a few lines: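 Laser-scanning cytometry quantifies lipid droplet accumulation (500–530 nm total intensity; droplet/cell object ratio) in oleic acid-fed (400 uM added) Drosophila S3 cells treated with a concentration series. 20 uM Triacsin C defined 100% inhibition.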
Turning to `COc1ccc(S(=O)(=O)N2CCC(C(=O)NCCc3ccccc3)CC2)cc1`, the “lipid storage change, negative = inhibition” value was 4.73% (inactive) and the cell number change is 20.5%.

As for `CCOc1ccc(C(C)=O)cc1CSC(=N)N`, the “lipid storage change, negative = inhibition” value is 3.16% (inactive) and the cell number change came to 0.606%.

In the case of `O=C(NC(C(=O)c1ccccc1)n1cnccc1=O)c1ccccc1` (stereo not drawn), the “lipid storage change, negative = inhibition” value is -5.22% (inactive) and the cell number change was -10.1%.

As to `Cc1cc(C)nc(NS(=O)(=O)c2ccc(NC(=O)CN3C(=O)S/C(=C\c4ccccc4)C3=O)cc2)n1`, the result was inactive and the cell number change is 8.32%.

Regarding `O=C(CN1C(=O)/C(=C/c2ccc(F)cc2)SC1=S)NC1CCS(=O)(=O)C1` (stereo not drawn), the result was inactive and the cell number change is -19.3%.

Consider `O=C(CSc1nccc(=O)[nH]1)Nc1ccc(N2CCOCC2)cc1`, for which the “lipid storage change, negative = inhibition” value was 10.1% (inactive) and the cell number change is 4.96%.

Take `O=C(O)COc1ccc(/C=N/NC(=O)c2ccccc2Br)cc1`: the “lipid storage change, negative = inhibition” value is -20% (inactive) and the cell number change is -13.2%.

In the case of `O=C1CN(C(=O)/C=C/c2cc(Br)ccc2F)CCN1`, the outcome was inactive and the cell number change is 13.8%.

As to `Cc1cc(C)cc(NC(=O)c2sc3nc4n(c(=O)c3c2C)CCC4)c1`, the Potency is 18.4 µM (active) and the cell number change is -23.1%.

Take `Cc1cc(C)c(S(=O)(=O)N2CCN(C(=O)N(C)C)CC2)c(C)c1`: the “lipid storage change, negative = inhibition” value is -7.06% (inactive) and the cell number change was determined as -11%.

Take `COC(=O)N1[C@H](Cc2ccccc2)C=C[C@]1(C)C(=O)NCc1ccccn1`: the “lipid storage change, negative = inhibition” value was -3.63% (inactive) and the cell number change is 11.5%.

With `CCOC(=O)C1=C(Nc2ccc(Br)cc2)CC(C)(O)C(C(=O)OCC)C1c1ccccc1` (stereo not drawn), the “lipid storage change, negative = inhibition” value is -2.2% (inactive) and the cell number change is 1.29%.

`Cc1nc(-c2ccc(S(=O)(=O)Nc3cc(S(=O)(=O)N(C)C)ccc3C)s2)cs1`: the “lipid storage change, negative = inhibition” value was 11.7% (inactive) and the cell number change was 1.19%.

On to `CC[n+]1c(/C=C/N(C)c2ccccc2)oc2ccc(F)cc21`, for which the Potency is 25.9 µM (active) and the cell number change was 6.99%.

As to `Cc1ccc(-c2csc(NC(=O)c3cccc(S(=O)(=O)N4CCN(C)CC4)c3)n2)cc1`, the “lipid storage change, negative = inhibition” value was 12.3% (inactive) and the cell number change is 13%.

In the case of `COc1ccc(/C=C2\N=C(C)N(c3ccc4ccccc4c3)C2=O)cc1OC`, the Potency is 5.17 µM (active) and the cell number change is 14.3%.

In the case of `CN(c1ccc(C(=O)N2CCCCCC2)cc1)S(=O)(=O)c1ccccc1`, the Potency was 5.17 µM (active) and the cell number change is -9.4%.

For the molecule `Cc1cc(C)c(-c2cc(C(=O)Nc3cc(C)ccc3C)[nH]n2)c(O)c1`, the result was inactive and the cell number change stood at 2.08%.

For the molecule `Cc1ccc2nc(NC(=O)CSc3nnc(C)c(=O)n3N)sc2c1`, the “lipid storage change, negative = inhibition” value was -29.4% (inactive) and the cell number change is 0.333%.

As for `CCc1cc(=O)oc2c3c(cc(OCC(=O)NCc4cccnc4)c12)OC(C)(C)CC3`, the Potency is 7.31 µM (active) and the cell number change is 1.59%.

Turning to `COc1ccc(-c2csc(NC(=O)c3cccc(N4C(=O)CCC4=O)c3)n2)cc1C`, the “lipid storage change, negative = inhibition” value was -7.59% (inactive) and the cell number change is -26.1%.

Consider `Cc1cccc(C(CC(=O)N2CCCCC2)c2ccccc2)c1O` (stereo not drawn), for which the result was inactive and the cell number change is -18.8%.

`Cc1ccccc1OCc1ccc(C(=O)N2CC(C)OC(C)C2)o1` (stereo not drawn): the Potency was 32.6 µM (active) and the cell number change was 14.8%.

Turning to `CCOc1ncccc1C(=O)Nc1cccc(C(=O)Nc2cccc(S(=O)(=O)CCO)c2)c1`, the “lipid storage change, negative = inhibition” value was -0.285% (inactive) and the cell number change turned out to be -9.36%.

Take `COC(=O)C(C(=O)OC)C(C[N+](=O)[O-])c1ccc(OC)cc1` (stereo not drawn): the “lipid storage change, negative = inhibition” value is -0.0854% (inactive) and the cell number change turned out to be -3.46%.

Turning to `O=C(Cc1ccccc1)NC(NC(=S)Nc1cc(Cl)ccc1Cl)C(Cl)(Cl)Cl` (stereo not drawn), the call was inactive and the cell number change is -5.82%.

Take `CCOC(=O)c1ccc(NS(=O)(=O)c2c(C)[nH]c(C)c2C(=O)N2CCCCC2)cc1`: the call was inactive.

As to `CC[n+]1c(C)sc2cc(C)ccc21`, the “lipid storage change, negative = inhibition” value is -0.992% (inactive) and the cell number change was -15.5%.

For the molecule `N#CCCN(C(=O)COc1ccc(C#N)cc1)c1ccc(F)cc1`, the outcome was inactive and the cell number change is 6.15%.

For the molecule `O=C(NN(CC(O)COc1ccccc1)CC(O)COc1ccccc1)c1ccccc1` (stereo not drawn), the “lipid storage change, negative = inhibition” value is -2.08% (inactive) and the cell number change was determined as -5.14%.

Consider `COC(=O)CCn1[nH]c(=O)c2ccccc2c1=O`, for which the “lipid storage change, negative = inhibition” value was 19.6% (inactive) and the cell number change was -3.6%.

On to `COc1ccc(C(=O)C(C)OC(=O)c2cccc(S(=O)(=O)Nc3cc(Cl)c(OC)cc3OC)c2)cc1` (stereo not drawn), for which the “lipid storage change, negative = inhibition” value was 19.9% (inactive) and the cell number change is -7.94%.

With `COCCOC(=O)c1c(NC(=O)COC(=O)c2ccc(C)o2)sc(C(N)=O)c1C`, the “lipid storage change, negative = inhibition” value is -24.5% (inactive) and the cell number change was -10.2%.

With `CCCOc1ccccc1C(=O)N(Cc1ccco1)C1CCS(=O)(=O)C1` (stereo not drawn), the “lipid storage change, negative = inhibition” value is -5.58% (inactive) and the cell number change was -17.8%.

For the molecule `Nc1nc(SCc2nnc(SCC(=O)O)n2-c2ccccc2)nc2sc3c(c12)CCCC3`, the Potency was 23.1 µM (active) and the cell number change amounted to 3.22%.

`N#C/C(=C\c1c(N2CCCCCC2)nc2ccccn2c1=O)C(N)=O`: the “lipid storage change, negative = inhibition” value is 10.3% (inactive) and the cell number change was 22.6%.

`Cc1ccccc1C(=O)NC1CCN(CC(=O)NCc2ccccc2)CC1`: the “lipid storage change, negative = inhibition” value was -3.57% (inactive) and the cell number change is 13.5%.

As to `COc1ccc(OC)c2sc(NC(=O)c3ccc(S(=O)(=O)N4CCOCC4)cc3)nc12`, the “lipid storage change, negative = inhibition” value was 4.31% (inactive) and the cell number change was 4.36%.

For `O=C(NCCCN1CCOCC1)C1(c2ccccc2)CCOCC1`, the Potency is 3.66 µM (active) and the cell number change was 2.27%.

With `O=C(Nc1ccc(F)cc1)c1cc(Cl)sc1Cl`, the “lipid storage change, negative = inhibition” value is 5.17% (inactive) and the cell number change is -1.56%.

Take `CC(C)(C)C(=O)NCCN1C(=O)S/C(=C\c2ccc([N+](=O)[O-])cc2)C1=O`: the Potency was 11.6 µM (active) and the cell number change is -4.32%.

For the molecule `COc1cc2c(cc1OC)CN(C(=O)Nc1ccccc1Cl)CC2`, the “lipid storage change, negative = inhibition” value is 11.9% (inactive) and the cell number change is -24.6%.

In the case of `Cc1ccc(/C=C2\Oc3cc(OC(=O)N4CCOCC4)ccc3C2=O)cc1`, the “lipid storage change, negative = inhibition” value is 2.13% (inactive) and the cell number change is 0.311%.

`COc1ccc(NC(=O)CC(NCCc2ccccc2)C(=O)O)c(OC)c1` (stereo not drawn): the “lipid storage change, negative = inhibition” value is -5.38% (inactive) and the cell number change was 2.02%.

For the molecule `COC(=O)C1=C(C)N(Cc2ccccc2)C(=NCc2cccc(Cl)c2)N[C@H]1c1cccc(F)c1`, the Potency is 20.6 µM (active) and the cell number change is -27.7%.

With `Nc1nc(-c2ccccc2)cn1/N=C/c1ccccc1`, the “lipid storage change, negative = inhibition” value is 18.1% (inactive) and the cell number change is 9.59%.

`O=C(O)C1C2C=CC(O2)C1C(=O)Nc1ccc(S(=O)(=O)N2CCc3ccccc32)cc1` (stereo not drawn): the “lipid storage change, negative = inhibition” value was 18.4% (inactive) and the cell number change is -9.33%.

For the origin of these results see PubChem BioAssay AID2685 (National Center for Advancing Translational Sciences (NCATS), 2010).
